Reference: PubChem BioAssay (NCATS)
Inconclusive results are not listed. Activity calls are given as the source filed them. The call rests on the fitted dose curve; in most records, active means well fitted curve in the direction sought with a large enough effect; inconclusive means small, poorly fitted or top-dose-only effect, or another doubt; inactive means no such curve, though single readings can be large; an effect the other way counts as inactive or inconclusive.

Assays:
CRL-7250 = normal cell line; experiment: Cytotoxic Profiling of Annotated Libraries Using Quantitative High-Throughput Screening (AID 1296008); details: Five cell lines viability, CellTiter-Glo ATP luminescence, 48-72 h; max response: active compounds read low; further: nearly all actives have a fitted effect of over 60% in size; on max response: on the % scale 0 is the no-effect control and ±100 the full control effect
In short: (§1)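 Cells exposed to compounds for 48 or 72 hr at 37 degrees Celsius. Viability read as ATP-coupled luminescence with CellTiter-Glo after 10 min at room temperature.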

HEK293 = experiment: as above; details: Five cell lines viability, CellTiter-Glo ATP luminescence, 48-72 h; max response: active compounds read low
In short: as §1

HaCat [1] = experiment: as above; details: Five cell lines viability, CellTiter-Glo ATP luminescence, 48-72 h; max response: active compounds read low
In short: as §1

KB-3-1 = experiment: as above; details: Five cell lines viability, CellTiter-Glo ATP luminescence, 48-72 h; max response: active compounds read low
In short: as §1

NIH3T3 [2] = experiment: as above; details: Five cell lines viability, CellTiter-Glo ATP luminescence, 48-72 h; max response: active compounds read low
In short: as §1

HACAT [3] = experiment: qHTS assay to identify novel small-molecules to repurpose for Merkel cell carcinoma treatment (AID 1296009); details: MCC and control cell lines, CellTiter-Glo viability, 72 h; at 44.8 µM (top of the series) unless noted; further: nearly all actives have a fitted effect of over 60% in size
In short: (§2)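 CellTiter-Glo luminescence after 72 hr compound exposure at 37 degree celsius gave cell viability. Libraries NPC and MIPE were run as 8- and 11-point dose responses; RLUs normalized to DMSO (negative) and no-cell (cytotoxicity) controls.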

HEK293T = experiment: as above; details: MCC and control cell lines, CellTiter-Glo viability, 72 h; series mostly up to 44.8 µM
In short: as §2

C33A = experiment: Primary qHTS to identify gynecologic anti-cancer compounds using libraries of approved drugs and bioactive compounds (AID 1345084); details: Gynecologic cancer cell panel viability, ATPlite luminescence, 48 h; series mostly up to 57.5 µM; further: on the % scale 0 is the no-effect control and ±100 the full control effect; nearly all actives have a fitted effect of over 55% in size
In short: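 Cytotoxicity screen measuring ATP content by luciferase luminescence. Each compound is applied at five concentrations for 48 h at 37 C with 5% CO2.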

NIH3T3 [4] = experiment: qHTS assay to identify novel small-molecules to repurpose for Merkel cell carcinoma treatment (AID 1296009); details: MCC and control cell lines, CellTiter-Glo viability, 72 h; at 44.8 µM (top of the series) unless noted; further: nearly all actives have a fitted effect of over 60% in size
In short: as §2

CC12CC34C=CC(=O)C(C)(CCC(=O)O)C3C(CC1C4)O2 (stereo not drawn)
inactive: outcome (CRL-7250) | outcome (HEK293) | outcome (HaCat [1]) | max response (KB-3-1) 5.48% | outcome (NIH3T3 [2]) | outcome (HACAT [3]) | Potency (HEK293T) | Potency (C33A)

C[C@@H]1C[C@H](O)/C=C/[C@H](O)[C@@H](O)CC(=O)O1
inactive: max response (CRL-7250) 2.61% | outcome (HEK293) | max response (HaCat [1]) 3.57% | outcome (KB-3-1) | outcome (NIH3T3 [2]) | Potency (HEK293T) | outcome (NIH3T3 [4]) | Potency (C33A)

c1ccc(Nc2nc3c(s2)CCCc2[nH]ncc2-3)nc1
inactive: max response (CRL-7250) -6.19% | outcome (HEK293) | outcome (HaCat [1]) | outcome (KB-3-1) | max response (NIH3T3 [2]) 3.95% | outcome (HACAT [3]) | Potency (HEK293T) | Potency (C33A)

COc1cc(-c2cccc(O)c2)cc2c1OCO2
inactive: max response (CRL-7250) -4.5% | outcome (HEK293) | max response (HaCat [1]) 0.342% | outcome (KB-3-1) | outcome (NIH3T3 [2]) | Potency (HEK293T) | outcome (NIH3T3 [4]) | Potency (C33A)

O=C(O)Cc1nn(Cc2nc3cc(C(F)(F)F)ccc3s2)c(=O)c2nccnc12
inactive: outcome (CRL-7250) | outcome (HEK293) | outcome (HaCat [1]) | max response (KB-3-1) 9.35% | max response (NIH3T3 [2]) 3.31% | outcome (HACAT [3]) | Potency (HEK293T) | Potency (C33A)

CC1(C)CC[C@]2(C(=O)O)CC[C@]3(C)C(=CCC4[C@@]5(C)C[C@H](O)[C@H](O[C@@H]6OC[C@H](O)[C@H](O)[C@H]6O)[C@@](C)(CO)C5CC[C@]43C)[C@@H]2C1 (stereo partly drawn)
inactive: outcome (CRL-7250) | outcome (HEK293) | outcome (HaCat [1]) | outcome (KB-3-1) | max response (NIH3T3 [2]) 2.89% | outcome (HACAT [3]) inactive [at 17.4 µM] | Potency (HEK293T) | Potency (C33A)

CC[C@H](/C=C/[C@@H](C)[C@H]1CC[C@H]2[C@@H]3CC=C4C[C@@H](O)CC[C@]4(C)[C@H]3CC[C@]12C)C(C)C
inactive: max response (CRL-7250) -4.85% | outcome (HEK293) | max response (HaCat [1]) 0.322% | outcome (KB-3-1) | outcome (NIH3T3 [2]) | outcome (HEK293T) inactive [at 4.96 µM] | outcome (NIH3T3 [4]) inactive [at 4.96 µM] | activity change, negative = cytotoxicity (C33A) 8.42% [at 6.55 µM]

C[C@@H]1C(=O)O[C@H]2[C@H]1CC[C@@]1(C)C(=O)C=C[C@](C)(O)[C@H]21
inactive: outcome (CRL-7250) | outcome (HEK293) | outcome (HaCat [1]) | max response (KB-3-1) 1.87% | max response (NIH3T3 [2]) -2.11% | outcome (HACAT [3]) | Potency (HEK293T) | Potency (C33A)

CCOc1ccc(C(Nc2ccccn2)c2ccc3ccc(C)nc3c2O)cc1C (stereo not drawn)
inactive: outcome (CRL-7250) | outcome (HEK293) | outcome (HaCat [1]) | max response (KB-3-1) -0.87% | max response (NIH3T3 [2]) -16.7% | outcome (HACAT [3]) | Potency (HEK293T) | Potency (C33A)

CC(C)C(C#N)O[C@@H]1O[C@H](CO[C@@H]2OC[C@](O)(CO)[C@H]2O)[C@@H](O)[C@H](O)[C@H]1O (stereo partly drawn)
inactive: max response (CRL-7250) 0.582% | outcome (HEK293) | outcome (HaCat [1]) | max response (KB-3-1) 5.78% | max response (NIH3T3 [2]) 3.22% | outcome (HACAT [3]) | Potency (HEK293T) | Potency (C33A)

COc1cc(C2Oc3c(OC)cc(/C=C/C(=O)OC[C@H]4O[C@@H](OC(C)(C)C(=O)O)[C@H](O)[C@@H](O)[C@@H]4O)cc3C2CO)ccc1O (stereo partly drawn)
inactive: outcome (CRL-7250) | outcome (HEK293) | outcome (HaCat [1]) | max response (KB-3-1) 0.492% | max response (NIH3T3 [2]) 1.11% | outcome (HACAT [3]) inactive [at 17.4 µM] | Potency (HEK293T) | Potency (C33A)

C=CC1(C)C=C2C(=O)CC3C(C)(C)CCCC3(C(=O)O)C2(O)CC1 (stereo not drawn)
inactive: outcome (CRL-7250) | outcome (HEK293) | outcome (HaCat [1]) | outcome (KB-3-1) | max response (NIH3T3 [2]) -3.47% | outcome (HACAT [3]) | Potency (HEK293T) | Potency (C33A)

C/C=C/C=C/C=C/C(=O)O[C@@H]1[C@@H](OC)C2=C(C(=O)N(C(C)C(=O)O)C2)[C@@]2(C)CCCC(C)(C)[C@H]12 (stereo partly drawn)
inactive: max response (CRL-7250) -1.32% | outcome (HEK293) | outcome (HaCat [1]) | max response (KB-3-1) 5.59% | max response (NIH3T3 [2]) 0.76% | outcome (HACAT [3]) inactive [at 17.4 µM] | Potency (HEK293T) | Potency (C33A)

C=CC1C(O[C@@H]2O[C@H](CO)[C@@H](O)[C@H](O)[C@H]2O)OC=C(C(=O)OC)C1Cc1nccc2c1[nH]c1ccccc12 (stereo partly drawn)
inactive: max response (CRL-7250) 3.98% | outcome (HEK293) | max response (HaCat [1]) 1.01% | max response (KB-3-1) 5.15% | outcome (NIH3T3 [2]) | Potency (HEK293T) | outcome (NIH3T3 [4]) inactive [at 17.4 µM] | Potency (C33A)

COCC(=O)N1CCc2cc(-c3csc(NC(=O)c4cc(OC)cc(OC)c4)n3)ccc21
inactive: outcome (CRL-7250) | outcome (HEK293) | max response (HaCat [1]) -4% | outcome (KB-3-1) | outcome (NIH3T3 [2]) | Potency (HEK293T) | outcome (NIH3T3 [4]) | Potency (C33A)

COC(=O)C1=COC(O[C@@H]2O[C@H](CO)[C@@H](O)[C@H](O)[C@H]2O)/C(=C\COC(=O)c2ccc(OC3OC(CO)C(O)C(O)C3O)c(OC)c2)C1CC(=O)OCCc1ccc(O)cc1 (stereo partly drawn)
inactive: max response (CRL-7250) -6.94% | outcome (HEK293) | outcome (HaCat [1]) | outcome (KB-3-1) | max response (NIH3T3 [2]) 1.16% | outcome (HACAT [3]) inactive [at 9.27 µM] | outcome (HEK293T) inactive [at 9.27 µM] | activity change, negative = cytotoxicity (C33A) 7.7% [at 11.6 µM]
